# Hits are enriched below; roughly 2.7% of the tested compounds scored in any of these assays.
# ERa SRC1 inh – ERα–SRC-1 coactivator interaction inhibitors, primary screen, biochemical, TR-FRET, ERα LBD, estradiol-bound; Estrogen receptor (Homo sapiens), P03372; TR-FRET ER-alpha LBD / SRC-1 peptide; inhibition, % at 25.6 µM; 1.7% of 86,000 active; in the data active = inhibition above about 50%;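 note: 0% = receptor plus peptide control and 100% = peptide only without receptor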
# Target sequence (P03372 whole entry, looked up, the tested form may be a part): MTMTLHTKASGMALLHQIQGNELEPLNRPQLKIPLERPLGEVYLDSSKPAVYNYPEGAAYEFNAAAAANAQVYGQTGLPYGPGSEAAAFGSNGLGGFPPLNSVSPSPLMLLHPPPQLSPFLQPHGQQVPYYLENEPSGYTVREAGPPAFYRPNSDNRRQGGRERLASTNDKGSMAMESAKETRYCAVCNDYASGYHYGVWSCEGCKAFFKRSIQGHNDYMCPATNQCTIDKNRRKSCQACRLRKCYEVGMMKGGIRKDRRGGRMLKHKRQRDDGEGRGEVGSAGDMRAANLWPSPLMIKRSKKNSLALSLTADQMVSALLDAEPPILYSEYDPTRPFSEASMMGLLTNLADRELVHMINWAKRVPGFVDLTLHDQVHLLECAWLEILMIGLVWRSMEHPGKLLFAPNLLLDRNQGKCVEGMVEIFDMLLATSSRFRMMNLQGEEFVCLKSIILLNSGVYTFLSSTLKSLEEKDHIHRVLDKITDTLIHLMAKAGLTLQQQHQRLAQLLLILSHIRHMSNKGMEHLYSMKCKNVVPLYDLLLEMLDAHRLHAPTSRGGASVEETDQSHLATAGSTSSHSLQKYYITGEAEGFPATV
# MRP resist rev – reversal of MRP1-mediated doxorubicin resistance, primary screen, H69AR cells, doxorubicin co-treatment; H69AR cells + 2 uM doxorubicin, CellTiter-Glo, 72 h; differential viability (reversal), % at 10 µM; 0.04% of 85,000 active;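 active = viability drop by adding the cancer drug above about 55%, with treated viability meeting a 40% cutoff, limit read from the data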;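 note: viability without doxorubicin minus viability with 2 µM doxorubicin for each compound; larger differential means the compound sensitizes cells more to doxorubicin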
# ERa coact pot – enhancers of ERα–SRC-1 coactivator binding, primary screen, biochemical, TR-FRET, ERα LBD, low estradiol; Estrogen receptor (Homo sapiens), P03372; TR-FRET ERalpha-LBD/SRC-Cy5 coactivator binding, 2 h; 100 = basal binding, no effect; coactivator binding (% of control), % at 25.6 µM; 1.3% of 86,000 active; AID 639, 2007; in the data active = activity above about 200%;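 note: binding measured in presence of low estradiol as agonist stimulus; 0% = peptide alone without receptor and 100% = receptor with peptide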
# ERb SRC1 inh – inhibitors of ERβ-SRC1 coactivator interaction, primary screen, biochemical, TR-FRET, ERβ LBD, SRC-1 peptide. 1.3% of 86,000 active. Estrogen receptor beta (Homo sapiens), Q92731. TR-FRET ER-beta LBD / SRC1-Cy5 peptide binding; receptor agonist-loaded with 1 µM estradiol. inhibition, % at 25.6 µM. AID 633, 2007;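 active = compounds whose percent inhibition of the receptor-coactivator binding signal exceeds about 50% in the single-dose screen, limit read from the data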;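 note: 0% = receptor plus peptide wells without compound and 100% = peptide-only wells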
# MRP-1 activ – H69AR viability gain despite doxorubicin, primary screen, MRP-1 activator project, H69AR cells, CellTiter-Glo | viability rescue | viability increase, % at 10 µM | 0.61% of 140,000 active | AID 799, 2007;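 active = viability gain under doxorubicin at or above a set limit, the compound median plus 3 SD, cut at about 4.7% in these data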;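 note: MRP-1 overexpressing cells given doxorubicin 25 µM after compound pretreatment; 18-22 h compound pretreatment then 72 h with doxorubicin before readout; 0% = doxorubicin-only wells and 100% = vehicle-treated cells without doxorubicin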
# An asterisk follows results filed as active; . = no result given; [ ] = dose if it differs, or a comment.
SMILES,ERa SRC1 inh,MRP resist rev,ERa coact pot,ERb SRC1 inh,MRP-1 activ
Cc1ccc(NC(=O)CSc2nnc(-c3cnccn3)n2-c2ccccc2)cc1,.,.,.,.,-2
COc1ccc(NC(=O)c2ccco2)cc1NC(=O)c1ccc(Br)o1,-4,-25,104,-1,0
CC(=O)Nc1nonc1-c1nc2ccccc2n1N(C(C)=O)C(C)=O,86*[fluorescence artefact?],-5,22,76*,-1
Cc1ccc2oc(=O)c3cc(C(=O)NCc4ccco4)sc3c2c1,67*[fluorescence artefact?],-3,113,54*[fluorescence artefact?],-4
CSc1nc(N2CCN(CCO)CC2)c2sc3nc(-c4ccco4)c4c(c3c2n1)CCC4,57*,-5,65,24,.
CCOC(=O)c1cccc(NC(=O)COC)c1,-3,7,97,-2,1
CCN1CCc2nc(NC(=O)C(c3ccccc3)c3ccccc3)sc2C1,-16,-11,114,-13,-1
C=CCn1c(SCC(=O)NC(=O)c2cccc([N+](=O)[O-])c2)nnc1-c1ccccc1F,.,.,.,.,0
CCOC(=O)c1c(C)oc2ccc(NS(=O)(=O)c3ccc4c5c(cccc35)C(=O)N4)cc12,67*[fluorescence artefact?],-1,52,65*[fluorescence artefact?],-2
COC(=O)c1ccc2c(c1)N(Cc1nc(-c3cccc(C)c3)oc1C)C(=O)C1CCCN21 (centres undefined),59*,-5,93,42,-1
Cn1c(O)c(C(C#N)=C2N=c3ccccc3=N2)c2ccccc21,80*[fluorescence artefact?],-11,68,48,-4
O=C(CN1C(=O)COc2ccc(S(=O)(=O)N3CCCC3)cc21)NC1CCCCCCC1,.,.,.,.,-3
COc1ccc(NS(=O)(=O)c2cc(NC(=O)c3cccc(OCc4c(C)noc4C)c3)ccc2OC)cc1,.,.,.,.,-1
CC(C)(C)c1ccc(C(=O)Oc2ccc3c(c2)OCC3=O)cc1,9,-10,101,-3,2
O=C1C(Cl)=C(Nc2ccccc2O)C(=O)N1c1ccccc1,54*[fluorescence artefact?],-10,60,23,-4
CC1CCc2sc(C(=O)Nc3nnc(SCc4ccc(F)cc4)s3)cc2C1 (centres undefined),6,-9,156,5,0
Cc1nn(Cc2ccccc2Cl)c2sc(C(=O)NC(C)(C)C)cc12,-2,-3,114,-7,0
CCCCc1cc2c(c(NC(C)=O)n1)c(=O)oc1ccccc12,28,5,270*[fluorescence artefact?],16,-3
N#CCSc1n[nH]c2nc3c(c(=O)n12)C1(CCCC1)Cc1ccccc1-3,15,16,71,6,5.0*
COc1ccc(Cc2nnc(NC(=O)c3c(-c4ccccc4)noc3C)s2)cc1OC,-6,26,97,-1,9.5*
Cc1nn(-c2ccccn2)c2c1C(c1ccccn1)C1=C(CCCC1=O)N2 (centres undefined),.,.,.,.,-1
COc1ccc(C(=O)Nc2ccc(NC(=O)c3cnccn3)cn2)cc1,.,.,.,.,-3
O=C1SC(SCc2ccccc2)=N/C1=C\c1ccco1,-13,-24,103,-13,-2
O=C(c1cc(-c2ccco2)on1)N1CCCc2ccccc21,66*,2,95,52*,-1
CSc1ncc(Cl)c(C(=O)Nc2nnc(SC)s2)n1,-3,1,119,-5,9.1*
SMILES,ERa SRC1 inh,MRP resist rev,ERa coact pot,ERb SRC1 inh,MRP-1 activ
CSc1ccccc1OC1CCN(Cc2ccccc2)CC1,.,.,.,.,-3
CCc1nnc(NC(=O)CCC(=O)N2CCN(Cc3ccccc3)CC2)s1,-7,9,127,-10,-1
CC1=NN(C(N)=S)C(=O)C1N=Nc1ccccc1C (centres undefined),-21,91*,116,-20,-2
O=S(=O)(c1cccc(-c2nc3ccccc3s2)c1)N1CCOCC1,-1,12,100,68*,-2
CC1=NN(C(=O)c2c(Br)c(C)nn2C)C(O)(C(F)(F)F)C1 (centres undefined),.,.,.,.,1
COc1ccc2[nH]c3nc(SCC(=O)Nc4ccc5c(c4)OCO5)nnc3c2c1,.,.,.,.,-4
Cc1c(CN(C)C)c2c(n1Cc1ccccc1)C(=O)c1ccccc1-2,-4,-7,116,-20,-5
CCCN(CCC)CCCNC(=S)Nc1ccc2nc3n(c(=O)c2c1)CCCCC3,.,.,.,.,-3

# Bioassay records: PubChem, several laboratories
